# Source: PubChem BioAssay
# ELG1 genotox = induces genotoxicity in HEK293T cells with luciferase-tagged ELG1. HEK293T ELG1-luciferase reporter, luminescence, 16 h. Potency, µM (doses to about 46 µM), without a hit: top-dose activity change, positive = activation, actives largely listed as activators. actives 1.3% (n = 330,000); also: % of control where 0% means no effect; nearly all actives have a fitted effect of over 60% in size
#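 Quantitative HTS format in 1536-well plates. HEK293T ELG1-luciferase reporter cells receive test compound and are incubated 16 hr at 37 °C, 5% CO2; ONE-Glo added, 30 min room temperature, then luminescence read.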
# FLuc modulator = inhibits or activates purified firefly luciferase, miR-21 counter-screen | actives 6.9% (n = 360,000) | P08659 | purified FLuc, Km substrates, luminescence inhibition | Potency, µM (doses to about 57.5 µM), for inactives: at the highest dose activity change, negative = inhibition, usual class: inhibitors | AID 588342;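 also: plate controls were vehicle for no effect and reference inhibitor for full effect; nearly all actives have a fitted effect of over 55% in size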
# Target sequence (P08659 whole entry, looked up): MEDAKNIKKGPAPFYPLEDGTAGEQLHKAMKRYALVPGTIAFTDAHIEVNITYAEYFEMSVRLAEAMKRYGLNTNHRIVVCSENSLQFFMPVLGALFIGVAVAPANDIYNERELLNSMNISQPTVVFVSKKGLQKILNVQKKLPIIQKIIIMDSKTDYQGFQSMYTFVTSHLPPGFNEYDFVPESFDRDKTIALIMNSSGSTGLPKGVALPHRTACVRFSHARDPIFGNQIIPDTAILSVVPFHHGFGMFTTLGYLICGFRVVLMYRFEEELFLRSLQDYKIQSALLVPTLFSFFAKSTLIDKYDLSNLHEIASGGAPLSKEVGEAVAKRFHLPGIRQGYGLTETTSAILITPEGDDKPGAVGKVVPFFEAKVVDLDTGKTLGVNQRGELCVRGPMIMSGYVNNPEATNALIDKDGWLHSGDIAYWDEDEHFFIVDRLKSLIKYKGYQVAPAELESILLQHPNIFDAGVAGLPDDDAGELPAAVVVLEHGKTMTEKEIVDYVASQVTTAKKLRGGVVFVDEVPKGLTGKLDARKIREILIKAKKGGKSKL
#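 Purified P. pyralis luciferase (10nM final) with 10uM D-luciferin and 10uM ATP (Km levels) in 50mM Tris acetate pH 7.5, 10mM Mg acetate, 0.01% Tween-20, 0.05% BSA; qHTS 6-point titration, ~60 µM downward; luminescence read.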
# SMN2 splice enh = SMN2 splice variant enhancement; Potency, µM (series often up to 46.1 µM), inactives show top-dose activity change, positive = activation, actives largely listed as activators; HEK293 SMN2-luciferase splicing reporter, luminescence, 30-36 h; actives 2.8% (n = 210,000); AID 1458; also: % of control where 0% means no effect; nearly all actives have a fitted effect of over 55% in size
#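 HEK293 cells carry an SMN2 […]–luciferase reporter in which exon 7 inclusion puts luciferase in frame. Cells were plated 10-12 h before compound addition, then incubated 30-36 h at 37C. ONE-Glo luminescence was read; sodium butyrate at 4.5 mM final served as control.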
# Rab9 promoter act = activates the Rab9 promoter. Huh7 Rab9 promoter-luciferase reporter, luminescence, 24 h. Potency, µM (doses to about 9.22 µM), for the others: at the highest dose activation, negative = inhibition, most hits filed as activators. actives 2.8% (n = 320,000). AID 485297; also: % of control where 0% means no effect; nearly all actives have a fitted effect of over 60% in size
#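 Huh7 cells stably carrying a Rab9 promoter-luciferase reporter, 1500 cells per well in OP-MEM I with 10% FBS, treated with compound 24 hours at 37C. Luciferase activity read by luminescence after 10 minutes with Amplite reagent.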
# ELG1 repair inh = ELG1-dependent DNA repair inhibition | HEK293T ELG1-luciferase reporter, luminescence, 16 h; DNA damage induced by 5-fluorouridine | Potency, µM (titrated, usually from 46.1 µM), for inactives: at the highest dose activity change, negative = inhibition, actives largely listed as inhibitors | actives 2.3% (n = 330,000) | AID 504467; also: % is scaled to controls: 0 for no effect and ±100 for the full control effect; nearly all actives have a fitted effect of over 55% in size
#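 Reporter activity after DNA damage by 5-fluorouridine is monitored. Compound-treated cells incubate 16 hr at 37 °C, then ONE-Glo is added for 30 min before luminescence reading.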
# NPC1 promoter act = NPC1 promoter activation. actives 2.4% (n = 320,000). Huh7 NPC1 promoter luciferase reporter, 24 h. AID 485313. Potency, µM (doses to about 9.22 µM), for the others: top-dose activation, hits mostly activators; also: % of control where 0% means no effect; nearly all actives have a fitted effect of over 60% in size
#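 Luciferase expression driven by the NPC1 promoter was measured in stably transfected Huh7 cells after a 24 h compound incubation, using a luciferase reagent and a luminescence read.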
# Starred values were filed as active, the others as inactive; u = inconclusive; x = no result shown; [ ] = another dose, or the depositor's remark. An excerpt weighted towards active compounds, which were near 9.3% of everything screened. Calls follow the shape of the dose curve; as a rule, active = well fitted curve in the direction sought with a large enough effect; inconclusive = small, poorly fitted or top-dose-only effect, or another doubt; inactive = no such curve, though single readings can be large; an effect the other way counts as inactive or inconclusive. Potency is read from the fitted curve at half-maximal effect.
SMILES,ELG1 genotox,FLuc modulator,SMN2 splice enh,Rab9 promoter act,ELG1 repair inh,NPC1 promoter act
O=C(c1cc(-c2ccncc2)nc2ccccc12)N1CCN(Cc2ccccc2)CC1,-7%,x,x,x,21µM*,x
COc1ccc(-c2csc(/N=C/N(C)C)n2)cc1OC,u,u,28%,27%,u,24%
O=c1[nH]cnc2cc(-c3ccccc3)sc12,u,12µM*,u,u,u,3.5µM*
COc1ccc(CNC(=O)c2c(N)n(CCCN3CCOCC3)c3nc4ccccc4nc23)cc1,-24%,0%,-18%,2%,21µM*,0%
O=C(NCCC(=O)N1CCN(c2ccccc2O)CC1)c1ccc(Cl)cc1,1%,0%,x,0%,-7%,-1%
Cc1ncccc1C(=O)N1CCCC(CCC(=O)N2CCN(c3ccccn3)CC2)C1 (centres undefined),0%,1%,x,-3%,13%,1%
O=C(CC(NC(=O)OCc1ccccc1)C(=O)O)OCc1ccccc1 (centres undefined),2%,u,6%,-4%,1%,-4%
O=C(Nc1ccc2c(c1)OCCO2)c1cc2sccc2n1Cc1ccccc1,-1%,21µM*,10%,u,u,24%
CN(C)CCNc1ncnc2c1cnn2-c1cccc(Cl)c1,x,24µM*,x,x,x,x
Cc1cc2c(cc1S(=O)(=O)N1CCc3ccccc31)NC(=O)CO2,-9%,0%,-12%,0%,-16%,-1%
COC(=O)c1sc(-c2ccc(C(C)(C)C)cc2)cc1NC(=O)CCC(=O)O,u,1.5µM*,x,27%,u,24%
CC(C)(C)c1ccc(NC(=O)c2ccccc2)c([N+](=O)[O-])c1,-10%,4.3µM*,8%,0.5µM*,u,0.45µM*
COC(=O)c1c(C)[nH]c(C(=O)OCc2ccc(F)cc2)c1C,u,9.5µM*,x,4µM*,u,3.5µM*
O=C(Nc1ccccc1)c1ccncc1,x,1%,22%,x,x,x
O=C(Nc1nc2c(s1)CCCC2)C1COc2ccccc2O1 (centres undefined),0.58µM*,0.76µM*,0.5µM*,0.32µM*,u,0.56µM*
Cc1cc(C)n(-c2nc(SCC(=O)NCC3CCCO3)c3c4c(sc3n2)CCCC4)n1 (centres undefined),0%,-19%,x,-7%,10%,-3%
Cc1cccc(C(=O)N[C@H](C(=O)Nc2ccc3c(c2)OCO3)C(C)C)c1,8%,x,x,x,9%,x
Cc1ccc(-c2nc(CS(=O)CC(=O)N3CCN(c4cccc(Cl)c4)CC3)c(C)o2)cc1 (centres undefined),x,-16%,23%,x,x,x
CCc1ccc(-c2nc3ccc(Br)cc3c(C(=O)O)c2C)s1,-4%,21µM*,u,1%,27%,-2%
CCOc1cc(C(=O)CCC(=O)OCC(=O)Nc2ccc(C)c(S(=O)(=O)N(C)C)c2)ccc1O,14%,19µM*,-7%,0%,u,5%
COc1ccc(-c2cc(C(=O)N3CCN(c4ncccn4)CC3)c3ccccc3n2)cc1OC,-3%,13µM*,x,0%,6.5µM*,7%
O=C1c2cccc(OCC(=O)N3CCCc4ccccc43)c2CCN1Cc1ccc(F)cc1,-18%,-2%,-87%,-1%,23µM*,-3%
COC(=O)c1c(C)[nH]c(C(=O)/C=C/c2ccc(C)cc2)c1C,u,2.1µM*,x,0%,u,1%
CCN(CC)S(=O)(=O)c1ccc(N2CCOCC2)c(NC(=O)c2cc3ccccc3oc2=O)c1,-10%,-2%,x,10%,5.2µM*,1%
Cc1ccc(-c2nc(N)nc(N)n2)c(C)c1,4%,1%,x,1%,6%,2%
SMILES,ELG1 genotox,FLuc modulator,SMN2 splice enh,Rab9 promoter act,ELG1 repair inh,NPC1 promoter act
N#CCCn1nc(-c2ccc([N+](=O)[O-])cc2)cc1Nc1ccccc1NC(=O)C(F)(F)F,-9%,1%,-18%,-1%,18µM*,-1%
Cc1ccc(/C(N)=N/OC(=O)c2cccs2)cc1,15µM*,1.9µM*,26%[1.84 µM],4.5µM*,u,u
Cc1ccc(-n2c(SCn3nnc4ccccc4c3=O)nnc2-c2cccnc2)c(C)c1,-6%,1%,-1%,-2%,-21%,8%
c1ccc(Nc2ccccn2)cc1,0%,u,14%,-8%,26%,-2%
CCCNC(=O)COC(=O)c1ccccc1C(=O)c1ccc(Cl)c([N+](=O)[O-])c1,-9%,2%,-28%,-12%,u,-41%
N=c1ccn(Cc2ccc(Cl)c(Cl)c2)cc1,3%,-1%,-47%,-52%,4.6µM*,-39%
O=[N+]([O-])c1cccc(N/N=C/c2cccc3ccccc23)c1,12%,19µM*,u,12%,u,5%
Cc1ccc(Nc2nc3nonc3[nH]c2=O)cc1Cl,-16%,21µM*,-74%,2%,u,9%
O=C(COC(=O)c1ccc(F)cc1F)NCCC1=CCCCC1,3%,u,x,-1%,u,0%
COc1cc(C(C)=O)ccc1OCC(O)CN1CCN(c2c(C)cccc2C)CC1 (centres undefined),-7%,-1%,x,-3%,-4%,9%
Cc1c(OCC(=O)N(C)C)ccc2c3c(c(=O)oc12)CCCCC3,3%,-8%,1%,1%,-7%,4%
O=C(COc1ccccc1F)Nc1ccc2c(c1)OCCO2,10µM*,6.7µM*,x,3.2µM*,u,1.8µM*
Fc1ccc([C@@H]2CCNC[C@H]2COc2ccc3c(c2)OCO3)cc1,-5%,0%,-32%,-44%[46.1 µM],u,-36%[46.1 µM]
Cc1ccc(SCCc2cc[n+](CC(=O)c3ccccc3)cc2)cc1,u,19µM*,x,u,u,29%
Brc1ccccc1OCCCn1cnc2ccccc21,5.8µM*,2.4µM*,u,4µM*,u,3.2µM*
Cc1cc(C)n(-c2nc(NCCO)c3c4c(sc3n2)CCCC4)n1,5%,u,-16%,0%,u,-1%
Cc1cc(N2CCOCC2)ccc1/C=C\[N+](=O)[O-],-21%,24µM*,u,12%,u,-7%
CCCCOc1ccc(/C=N/Nc2cc(N3CCOCC3)nc(C)n2)cc1,-7%,u,x,-1%,u,-11%
C=CCn1c(=S)[nH]c2sc3c(c2c1=O)CCCC3,-6%,u,x,14%,u,2%
COc1ccccc1-c1nc(C#N)c(N2CCCCCC2)o1,4%,u,-8%,2%,-29%,13%
O=C(Nc1ccc(Cl)cc1Cl)c1csc(-c2cccnc2)n1,13%,u,x,u,u,2.8µM*
